Assay outcomes (PubChem BioAssay)
The list is not random: actives were taken first. Their share in the collection is about 4%.
Mdm2 MdmX PPI = inhibitors of human Mdm2-MdmX association, primary screen, cell-based, luminescence, split luciferase, SaOS-2, uHTS; 330,000 tested, 3% active; inhibition, % at 8 µM; AID 485346, 2010; SaOS-2 split-luciferase Mdm2/MdmX complementation;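 active = inhibition of at least 50% at 8 µM in the primary screen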
Target sequence (O15151 whole entry, looked up): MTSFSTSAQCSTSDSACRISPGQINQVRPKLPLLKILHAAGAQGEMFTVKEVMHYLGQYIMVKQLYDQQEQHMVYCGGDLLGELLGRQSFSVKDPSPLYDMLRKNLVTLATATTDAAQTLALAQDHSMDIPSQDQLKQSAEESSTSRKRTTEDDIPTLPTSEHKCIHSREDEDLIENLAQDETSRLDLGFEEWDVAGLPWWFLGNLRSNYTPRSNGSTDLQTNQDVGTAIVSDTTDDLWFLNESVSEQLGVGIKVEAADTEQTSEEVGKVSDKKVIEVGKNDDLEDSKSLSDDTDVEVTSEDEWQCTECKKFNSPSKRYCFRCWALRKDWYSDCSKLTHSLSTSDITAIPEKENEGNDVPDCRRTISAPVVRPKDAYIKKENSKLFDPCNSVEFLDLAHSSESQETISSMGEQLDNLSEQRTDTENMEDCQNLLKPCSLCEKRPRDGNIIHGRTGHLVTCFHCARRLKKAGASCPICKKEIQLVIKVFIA
Target sequence (Q00987 whole entry, looked up): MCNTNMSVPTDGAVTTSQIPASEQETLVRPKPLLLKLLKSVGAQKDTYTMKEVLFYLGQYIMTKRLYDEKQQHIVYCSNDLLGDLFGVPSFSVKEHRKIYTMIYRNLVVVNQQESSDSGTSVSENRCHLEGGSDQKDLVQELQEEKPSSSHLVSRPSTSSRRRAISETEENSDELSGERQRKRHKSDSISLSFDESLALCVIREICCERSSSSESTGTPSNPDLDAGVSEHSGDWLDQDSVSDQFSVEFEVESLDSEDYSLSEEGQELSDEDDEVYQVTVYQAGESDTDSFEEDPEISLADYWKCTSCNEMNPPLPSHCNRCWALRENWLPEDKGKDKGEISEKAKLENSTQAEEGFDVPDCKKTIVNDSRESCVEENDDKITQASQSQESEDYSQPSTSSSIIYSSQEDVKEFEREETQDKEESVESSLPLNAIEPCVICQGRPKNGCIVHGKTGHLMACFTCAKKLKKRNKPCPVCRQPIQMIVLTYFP
Shn3 3UTR inh = reduction of Shn3 3'UTR firefly luciferase signal, primary screen, Schnurri-3 inhibitor project, cell-based, Clone20 osteoblasts, set 2 | Clone20 osteoblast Shn3 3'UTR firefly luciferase, 24 h | inhibition, % at 12.5 µM | 360,000 tested, 0.52% active | AID 588674, 2011;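 active = mean inhibition of at least 75% with every replicate also reaching 75%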
Gli-Sufu block = Gli-Sufu pathway antagonists, primary screen, luciferase luminescence, Sufu-KO-LIGHT cells, uHTS | Sufu-KO-LIGHT fibroblasts, Gli luciferase reporter luminescence | inhibition, % at 5 µM | 340,000 tested, 0.74% active | AID 588413, 2011;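 active = inhibition above about 55%, limit read from the data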
Beta cell apopt = inhibitors of cytokine-induced beta cell apoptosis, primary screen, luminescence | INS-1E cytokine-induced death, ATP luminescence, 48 h; percent of positive-control rescue, neutral wells zero | protection from apoptosis, % (concentration not given with the values) | 300,000 tested, 0.8% active;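 active = Every replicate reaches about 75%, or at least half do and their mean reaches it too, limit read from the data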;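 note: higher means more ATP so stronger rescue from cytokine killing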
PAX8 reporter = inhibitors of PAX8-driven TPO luciferase reporter, primary screen, RMG-I cells, single concentration; AID 652154, 2013; 360,000 tested, 1.2% active; SteadyGlo, 24 h; inhibition, % at 12.6 µM;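 active = mean replicate inhibition at least 60% with every replicate also reaching 60%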;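 note: luciferase light reporting Pax8 driven TPO promoter activity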
CSC inhib = cancer stem cell viability inhibitors, primary screen, luminescence. cancer stem cell-like cells viability. inhibition, % at 7.5 µM. 300,000 tested, 1.1% active; in the data active = inhibition above about 75%; tested in HMLE shEcad cells
Mdm2-MdmX conf = Mdm2-MdmX complex disruptors, retested hits, confirmation, luminescence, single concentration; 10,000 tested, 55% active; inhibition, % at 8 µM; AID 489028, 2010; Mdm2-MdmX binding, luminescent assay; shares compounds with Mdm2 MdmX PPI; in the data active = inhibition above about 40%
FLuc counter = full-length luciferase signal inhibition, confirmation, counter-screen for Mdm2/MdmX interaction inhibitor project, cell-based, single concentration, SaOS-2; shares compounds with Mdm2 MdmX PPI; SaOS-2 full-length luciferase counterscreen, luminescence; inhibition, % at 8 µM; 6,200 tested, 77% active; AID 504607, 2011;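 active = mean inhibition at 8 µM reaching about 37%, which flags the compound as non-specific, limit read from the data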;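 note: p53-null SaOS-2 cells with luciferase driven by a doxycycline-inducible promoter; compound on cells about two nights before reading with doxycycline added after day one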
Hits are given with their value; i = inactive; nt = not tested or not shown.

SMILES | Mdm2 MdmX PPI | Shn3 3UTR inh | Gli-Sufu block | Beta cell apopt | PAX8 reporter | CSC inhib | Mdm2-MdmX conf | FLuc counter
COC(=O)c1cc(OC)c(OC)cc1NC(=O)c1cc(-c2ccccc2)nc2ccccc12 | i | i | i | i | nt | i | nt | nt
Cc1ccccc1CS(=O)(=O)c1cnc2ccccc2n1 | 55 | i | i | i | nt | i | i | nt
N#Cc1ccccc1S(=O)(=O)N1CCN(c2nc(-c3cccnc3)nc3ccccc23)CC1 | 54 | i | i | nt | i | nt | 47 | 76
COc1ccc(-c2csc(NC3OC(=O)c4c3ccc(OC)c4OC)n2)cc1OC (stereo not given) | 78.4 | nt | i | i | i | i | 61.9 | 70.5
Cc1ccccc1-c1nnc(-c2ccc(Cl)cc2)o1 | i | i | i | i | nt | i | nt | nt
COc1ccc(C(=O)/C(C#N)=N/Nc2ccc([N+](=O)[O-])cc2)cc1 | 90 | 89 | 69 | 107 | 90 | i | 92 | 51
COc1ccc(CN(C)C[C@H]2Oc3ccc(NC(=O)NC4CCCCC4)cc3C(=O)N([C@@H](C)CO)C[C@H]2C)cc1 | nt | nt | nt | nt | i | nt | nt | nt
COc1ccc(OC)c(NC(=O)CN(Cc2ccc(F)cc2)C2CCCCC2)c1 | 52 | i | i | 100 | i | i | i | nt
COc1cc(C(=O)N/N=C(\Cc2ncc[nH]2)c2ccccc2)cc(OC)c1OC | 53.6 | i | i | i | i | 91.3 | 50.0 | i
CC1=NN(C(N)=S)C(=O)C1N=Nc1c(C)cc(C)cc1C (stereo not given) | i | i | i | i | i | i | nt | nt
Cc1ccc(-c2nnn(CC(=O)Nc3ccc(S(=O)(=O)N4CCC(C)CC4)cc3)n2)cc1 | 52 | i | i | i | nt | i | i | nt
CN(C)c1ccccc1C(=O)c1ccccc1N(C)C | i | i | i | i | i | i | nt | nt
N=C(N)c1ccc(O)cc1 | i | i | i | i | i | i | nt | nt
CCN(CC)CCCN=C1N[C@@H](c2cccc(F)c2)C(C(=O)OC)=C(C)N1Cc1ccccc1 | 100 | i | i | i | i | i | 83 | 59
CC(Oc1ccc(Br)cc1)C(=O)Nc1nc(-c2ccccn2)cs1 (stereo not given) | 80 | i | i | nt | i | 89 | 71 | i
CC(=O)N(c1ccccc1)C(C(=O)c1ccccc1)c1ccccc1 (stereo not given) | nt | i | i | nt | i | nt | nt | nt
CCn1c(NC(=O)c2ccc(COc3ccc(C)cc3[N+](=O)[O-])o2)nc2ccccc21 | 59 | i | i | i | nt | i | 42 | 94
Cc1ccc(CNC(=O)c2ccc3nc4[nH]c5ccccc5c4nc3c2)cc1 | nt | nt | nt | nt | i | nt | nt | nt
O=C(Nc1ccccc1[N+](=O)[O-])c1cc2ccccc2nc1Cl | 64 | i | i | i | i | nt | i | nt
Cc1cccc2sc(NC(=O)c3cc(S(=O)(=O)N(C)C)ccc3N3CCCC3)nc12 | 65 | i | i | i | i | i | 70 | 45
Cc1cc(OCC(=O)Nc2ccccn2)c2c(C)c(C)c(=O)oc2c1 | 52 | i | i | i | i | i | i | nt
COc1ccc(Cl)cc1NC(=O)Cn1cccc1 | i | i | i | i | nt | i | nt | nt
CC(C)n1cnc2c(N(C)c3ccccc3)nc(N(CCN(C)C)Cc3ccccc3)nc21 | 58 | i | i | i | i | i | i | nt
Cc1ccc2c(Cl)c(C(=O)N/N=C/c3cccn3C)sc2c1 | i | i | i | i | i | i | nt | nt
CN1CCN(C(=O)c2ccc3c(c2)N(Cc2cccc(Cl)c2)C(=O)c2ccccc2S3(=O)=O)CC1 | i | i | i | i | i | i | nt | nt
SMILES | Mdm2 MdmX PPI | Shn3 3UTR inh | Gli-Sufu block | Beta cell apopt | PAX8 reporter | CSC inhib | Mdm2-MdmX conf | FLuc counter
Cc1noc(C)c1S(=O)(=O)N(C)C[C@@H]1Oc2ccc(N(C)C)cc2CC(=O)N([C@@H](C)CO)C[C@H]1C | nt | nt | nt | nt | i | nt | nt | nt
C[C@@H]1CN([C@H](C)CO)S(=O)(=O)c2ccc(C#CC3CC3)cc2O[C@@H]1CN(C)S(C)(=O)=O | nt | nt | nt | nt | i | nt | nt | nt
COC(=O)C1=C(C)NC(C)=C(C(=O)OC)C1c1cc2cc(C)ccc2[nH]c1=O | i | i | i | i | i | i | nt | nt
CCCn1ncc(CN2CCC(C(=O)Nc3cccc(-c4cccc(F)c4)c3)CC2)c1C | 87 | i | i | nt | i | i | 46 | 71
C[C@H](CO)N1C[C@H](C)[C@H](CN(C)Cc2ccc3c(c2)OCO3)Oc2ccc(NS(=O)(=O)c3ccc(F)cc3)cc2C1=O | nt | nt | nt | nt | i | nt | nt | nt
Cc1ccc(S(=O)(=O)N2CCOCC2)cc1NC(=O)CN1CCN(c2ccc(O)cc2)CC1 | i | i | i | i | i | i | nt | nt
O=C(c1cccnc1)N1CCCCN2[C@H](CO)[C@H](c3ccc(C#Cc4ccccc4)cc3)[C@H]2C1 | nt | nt | nt | nt | i | nt | nt | nt
C=CCC[C@H](Cc1ccc(F)cc1)C(=O)OC[C@H](Cc1c[nH]c2ccccc12)NC(=O)[C@@H](CC=C)CC(=O)N[C@@H](CO)Cc1ccccc1 | 77.4 | i | i | i | i | i | 42.1 | 49.0
Cc1ccc(Cc2cnc(NC(=O)/C(C#N)=C/c3ccc(-c4ccc([N+](=O)[O-])cc4)o3)s2)cc1 | 58 | i | i | i | i | i | i | nt
COc1cc(C(=O)NN=C2c3ccccc3-c3ccccc32)cc(OC)c1OC | nt | nt | nt | nt | i | nt | nt | nt
COC/C=C/C1=CC2=CC(=O)C(C)(OC(=O)c3cnc4ccccc4n3)C(=O)C2=CN1c1ccc(CO)cc1 (stereo not given) | i | nt | nt | i | nt | i | nt | nt
COc1ccc(C2c3ccc4ccccc4c3Oc3ncn(Cc4ccco4)c(=N)c32)cc1OC (stereo not given) | 85.1 | i | i | i | i | 79.8 | 54.3 | 67.0
Cn1c2ccccc2c(=O)c2ccc(C#CC3(N)CCCCC3)cc21 | i | i | i | i | i | i | nt | nt
CCOc1ccc(CN2CCCC(N3CCN(c4ccc(OC)cc4)CC3)C2)cc1 (stereo not given) | i | i | i | i | i | i | nt | nt
CC1=CC(C)(C)N(C(=O)CCl)c2cc(C)ccc21 | i | i | i | i | i | i | nt | nt
CCCCC(=O)Nc1ccc(C(=O)NNC(=O)c2ccc(C)c(Br)c2)cc1 | 65 | i | i | i | i | nt | i | 43
Cc1cc(C)c(-c2csc(NC(=O)c3n[nH]c(=O)c4ccccc34)n2)c(C)c1 | 60 | i | i | i | i | nt | 62 | 68
C[C@@H]1CCCCO[C@H](CN(C)Cc2ccncc2)[C@H](C)CN([C@H](C)CO)C(=O)c2cc(NC(=O)Nc3ccc(F)cc3)ccc2O1 | nt | nt | nt | nt | i | nt | nt | nt
